# Laboratory results reported in the supplement of paper PMC12339681.
# Structures can show the parent of a compound that is named as a salt.
# Test system: PBMC-derived induced microglia-like cells (piMGLC)
# Assay: synaptosome phagocytic index relative to DMSO control (fraction of DMSO); higher = more phagocytosis
# Conditions: concentration: 10 uM (2 uM for compounds listed in Table S2); pretreatment time: 24 h; assay time: 3 h
row,Structure (SMILES),synaptosome phagocytic index
1,CN1CCN(C2=Nc3ccccc3Oc3ccc(Cl)cc32)CC1 [Loxapine],0.272
2,CCc1c2c(nc3ccc(OC(=O)N4CCC(N5CCCCC5)CC4)cc13)-c1cc3c(c(=O)n1C2)COC(=O)[C@]3(O)CC [Irinotecan],0.692
3,CC(C)(O)CC(=O)NCCn1ccc2ncnc(Nc3ccc(Oc4cccc(C(F)(F)F)c4)c(Cl)c3)c21,1.04
4,Fc1ccc(-c2ccc3c(c2)[nH]c2ccncc23)cn1,0.711
5,CCc1cc(C(N)=S)ccn1 [Ethionamide],0.996
6,NC(=O)c1ccc(OCCCN2CC3CCCC3C2)cc1 (stereo unspecified),0.933
7,C[C@H]1COCCN1c1nc(-c2cnc(N)cc2C(F)F)nc(N2CCOCC2)n1,0.366
8,CCCCN1C[C@H](O)[C@@H](O)[C@H](O)[C@H]1CO [Miglustat_(hydrochloride)],1.04
9,COc1ncccc1-c1cnn2ccc(N3CCN(C(=O)OC(C)C)CC3)nc12,0.708
10,Cc1nc(-c2cccnc2)sc1C(=O)Nc1ccccc1-c1cn2c(CN3CCOCC3)csc2n1,0.157
11,CN(CCOc1ccc(CC2SC(=O)NC2=O)cc1)c1ccccn1 (stereo unspecified) [Rosiglitazone],1.19
12,C[C@@H]1CN(C(=O)[C@@H]2CN(C(C)(C)C)C[C@H]2c2ccc(F)cc2F)C[C@H](C)[C@@]1(O)c1ccccc1,0.704
13,CN(C)CC(c1ccc(O)cc1)C1(O)CCCCC1 (stereo unspecified) [Desvenlafaxine_(succinate_hydrate)],1.11
14,CNCCCC1c2ccccc2C=Cc2ccccc21 [Protriptyline_(hydrochloride)],0.93
15,FC(F)(F)c1ccc(CNc2ccc(Cc3c[nH]c4ncc(Cl)cc34)cn2)cn1 [Pexidartinib_(hydrochloride)],0.976
16,CCCN[C@H]1CCc2nc(N)sc2C1 [Pramipexole_(dihydrochloride_hydrate)],0.763
17,N[C@@H](CC(=O)O)C(=O)O [L-Aspartic_acid],0.871
18,COc1ccc(C2CNC(=O)C2)cc1OC1CCCC1 (stereo unspecified) [Rolipram],0.814

row,Structure (SMILES),synaptosome phagocytic index
1,O=C(O)Cc1nn(Cc2nc3cc(C(F)(F)F)ccc3s2)c(=O)c2cscc12,0.982
2,CO/N=C(\C(=O)N[C@@H]1C(=O)N2C(C(=O)O)=C(COC(C)=O)CS[C@H]12)c1csc(N)n1 [Cefotaxime_(sodium_salt)],0.951
3,NC(=O)NO [Hydroxyurea],0.555
4,CCN(CC)CC#CCOC(=O)C(O)(c1ccccc1)C1CCCCC1 (stereo unspecified) [Oxybutynin],0.889
5,Oc1c(I)cc(Cl)c2cccnc12 [Clioquinol],0.393
6,Cn1cc2cc(C(F)(F)c3nnc4ccc(-c5cnn(C6CC6)c5)nn34)c(F)cc2n1 [Bozitinib],0.851
7,C[C@@H]1O[C@@H]1P(=O)(O)O [Fosfomycin_(sodium)],1.11
8,CCC(=N\O)/C(C)=C/c1ccc(F)cc1,0.93
9,CC(C)n1c(=O)n(C)c2cnc3cc(F)c(-c4ccc(OCCCN5CCCCC5)nc4)cc3c21,0.706
10,C[C@H](c1ccc(F)cc1CCCC(=O)O)N(c1cc(F)ccc1F)S(=O)(=O)c1ccc(Cl)cc1,0.385
11,COc1cc2c(N3CCN(C(=O)Nc4ccc(OC(C)C)cc4)CC3)ncnc2cc1OCCCN1CCCCC1 [Tandutinib],0.936
12,CN(C)C(=N)NC(=N)N [Metformin_(hydrochloride)],0.668
13,CCOC(=O)C1=CCCC[C@H]1S(=O)(=O)Nc1ccc(F)cc1Cl [Resatorvid],0.156
14,C[C@H]1[C@H](NC(=O)/C(=N\OC(C)(C)C(=O)O)c2csc(N)n2)C(=O)N1S(=O)(=O)O [Aztreonam],0.528
15,CCN(CC)Cc1ccc2cc(COC(=O)Nc3ccc(C(=O)NO)cc3)ccc2c1 [Givinostat_(hydrochloride_monohydrate)],0.482
16,Nc1nc2c(ncn2COC(CO)CO)c(=O)[nH]1 [Ganciclovir],0.98
17,NC(=O)c1cn(Cc2c(F)cccc2F)nn1 [Rufinamide],0.654
18,Cc1ccccc1C(OCCN(C)C)c1ccccc1 (stereo unspecified) [Orphenadrine_(citrate)],1.23
